According to PubChem BioAssay (EPA / NIEHS):
The source made the active and inactive calls. Rule for the calls: active = hit-call score of the fitted dose curve at least 0.9, where 1 is the maximum; inactive = score below 0.9.

Columns and labels:
[1] = CEETOX_H295R_DOC: CeeTox H295R High-throughput Steroidogenesis Assay for DOC (AID 2283439); conditions: actives raise or lower the signal
Outline: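 H295R cells prestimulated 48 h with 10 uM forskolin, then exposed 48 h to test chemical (0.1% DMSO final). Medium 11-deoxycorticosterone measured by HPLC-MS/MS after MTBE extraction; bidirectional fit vs DMSO, viability checked by MTT in same wells.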

[2] = CEETOX_H295R_PROG: CeeTox H295R High-throughput Steroidogenesis Assay for Progesterone (PROG) (AID 2283442); conditions: actives raise or lower the signal
Outline: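 Steps: seed H295R cells and let them adhere overnight; prime 48 h with 10 uM forskolin; dose with compound in DMSO at 0.1% final for 48 h; extract medium steroids with MTBE; measure progesterone by LC-MS/MS. MTT viability was run in the same wells.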

[3] = read-out: Tumor necrosis factor receptor superfamily member 6 (Homo sapiens) (UniProt P25445); assay: LTEA_HepaRG_FAS: Life Technologies and Expression Analysis (LTEA) Assay for Fas cell surface death receptor (FAS) using HepaRG (AID 2283447); conditions: mRNA level, 48 h; actives raise or lower the signal
Outline: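 FAS transcript level was measured by TaqMan qRT-PCR against three housekeeping genes after 48 h chemical exposure. Cells were HepaRG, 0.5% DMSO vehicle, with a top concentration of 100 uM and half-log dilutions over eight points, in duplicate.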

[4] = read-out: Cyclin D2 (CCND2), CCND2 (gene 894); assay: LTEA_HepaRG_CCND2: Life Technologies and Expression Analysis (LTEA) Assay for Cyclin D2 (CCND2) using HepaRG (AID 2283449); conditions: mRNA level, 48 h; actives raise or lower the signal
Outline: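 Read-out is CCND2 mRNA level measured by qRT-PCR in human HepaRG liver cells and normalised to three housekeeping genes. Chemicals were applied for 48 h at up to 100 uM, with gain or loss fitted relative to 0.5% DMSO.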

[5] = read-out: Cyclin Dependent Kinase Inhibitor 1A (CDKN1A), CDKN1A (gene 1026); assay: LTEA_HepaRG_CDKN1A: Life Technologies and Expression Analysis (LTEA) Assay for Cyclin Dependent Kinase Inhibitor 1A (CDKN1A) using HepaRG (AID 2283450); conditions: mRNA level, 48 h; actives raise or lower the signal
Outline: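 Read-out is CDKN1A mRNA by TaqMan qRT-PCR, normalized to three housekeeping genes and fitted in both directions against the DMSO baseline. Human HepaRG cells were treated 48 h with test chemicals up to 100 uM in half-log steps, 0.5% DMSO.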

[6] = read-out: Cyclin D1 (CCND1), CCND1 (gene 595); assay: LTEA_HepaRG_CCND1: Life Technologies and Expression Analysis (LTEA) Assay for Cyclin D1 (CCND1) using HepaRG (AID 2283451); conditions: mRNA level, 48 h; actives raise or lower the signal;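 for AC50: differentiated human HepaRG liver cells in serum-free induction medium; TaqMan qRT-PCR transcript level normalised to ACTB GAPDH and POLR2A housekeeping genes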
Outline: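 HepaRG plated 48 h, medium switched to serum-free induction medium, chemicals added in duplicate (top 100 uM, half-log steps, 0.5% DMSO) for 48 h, cells lysed, RNA measured by TaqMan qRT-PCR.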

[7] = read-out: catalase (CAT), CAT (gene 847); assay: LTEA_HepaRG_CAT: Life Technologies and Expression Analysis (LTEA) Assay for catalase (CAT) using HepaRG (AID 2283452); conditions: mRNA level, 48 h; actives raise or lower the signal;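 for AC50: TaqMan qRT-PCR signal normalized to ACTB GAPDH and POLR2A housekeeping genes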
Outline: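 Expression of CAT was quantified by TaqMan qRT-PCR with ACTB/GAPDH/POLR2A normalization after 48 h chemical exposure of HepaRG. Eight-point half-log series, top 100 uM, in 0.5% DMSO; gain or loss fitted against vehicle.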

[8] = read-out: flavin-containing dimethylaniline monooxygenases 3 (FMO3), FMO3 (gene 2328); assay: LTEA_HepaRG_FMO3: Life Technologies and Expression Analysis (LTEA) Assay for flavin-containing dimethylaniline monooxygenases 3 (FMO3) using HepaRG (AID 2283453); conditions: mRNA level, 48 h; actives raise or lower the signal;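 for AC50: differentiated human HepaRG liver cells in serum-free induction medium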
Outline: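 Differentiated HepaRG cells in serum-free induction medium, exposed 48 h in duplicate to 8 half-log concentrations up to 100 uM in 0.5% DMSO. FMO3 mRNA by qRT-PCR, normalized to ACTB, GAPDH, POLR2A; bidirectional fit vs DMSO.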

[9] = read-out: Cytochrome P450 (CYP1A1), CYP1A1 (gene 1543); assay: LTEA_HepaRG_CYP1A1: Life Technologies and Expression Analysis (LTEA) Assay for Cytochrome P450 (CYP1A1) using HepaRG (AID 2283454); conditions: mRNA level, 48 h; actives raise or lower the signal
Outline: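 HepaRG, 48 h post-plating switched to serum-free induction medium; 8-pt conc-response (top 100 uM, half-log, 0.5% DMSO), duplicates, 48 h. Lysis in RLT, TaqMan qRT-PCR for CYP1A1; gain or loss vs DMSO.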

[10] = read-out: CFLAR gene, CFLAR (gene 8837); assay: LTEA_HepaRG_CFLAR: Life Technologies and Expression Analysis (LTEA) Assay for CFLAR gene using HepaRG (AID 2283455); conditions: mRNA level, 48 h; actives raise or lower the signal
Outline: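 HepaRG, 48 h exposure, 8-pt conc-response (100 uM top, half-log), 0.5% DMSO vehicle, duplicates. CFLAR expression by qRT-PCR; ACTB/GAPDH/POLR2A normalization; gain or loss fit vs DMSO baseline.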

[11] = read-out: Forkhead box O1 (FOXO1), FOXO1 (gene 2308); assay: LTEA_HepaRG_FOXO1: Life Technologies and Expression Analysis (LTEA) Assay for Forkhead box O1 (FOXO1) using HepaRG (AID 2283456); conditions: mRNA level, 48 h; actives raise or lower the signal
Outline: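 Readout is FOXO1 transcript level by multiplexed qRT-PCR against three housekeeping genes, curve-fitted in both directions relative to 0.5% DMSO vehicle. Human HepaRG cultures received chemicals for 48 h, up to 100 uM in half-log steps.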

[12] = read-out: growth arrest and DNA damage 45 (GADD45A), GADD45A (gene 1647); assay: LTEA_HepaRG_GADD45A: Life Technologies and Expression Analysis (LTEA) Assay for growth arrest and DNA damage 45 (GADD45A) using HepaRG (AID 2283458); conditions: mRNA level, 48 h; actives raise or lower the signal
Outline: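 Differentiated HepaRG cells exposed 48 h in serum-free induction medium to 8 concentrations, top 100 uM in half-log steps, 0.5% DMSO. GADD45A mRNA quantified by qRT-PCR, normalized to ACTB, GAPDH and POLR2A; bidirectional fit versus DMSO.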

[13] = read-out: Forkhead box O3 (FOXO3), FOXO3 (gene 2309); assay: LTEA_HepaRG_FOXO3: Life Technologies and Expression Analysis (LTEA) Assay for Forkhead box O3 (FOXO3) using HepaRG (AID 2283459); conditions: mRNA level, 48 h; actives raise or lower the signal
Outline: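 HepaRG, 48 h post-dose; 8 conc., half-log from 100 uM, 0.5% DMSO, duplicates; serum-free induction medium. Readout: FOXO3 mRNA, TaqMan qRT-PCR, housekeeping-normalized. Bidirectional curve fit vs DMSO baseline.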

[14] = read-out: ABC Transporter (ABCB1), ABCB1 (gene 5243); assay: LTEA_HepaRG_ABCB1: Life Technologies and Expression Analysis (LTEA) Assay for ABC Transporter (ABCB1) using HepaRG (AID 2283460); conditions: mRNA level, 48 h; actives raise or lower the signal
Outline: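 Expression of ABCB1 was quantified by qRT-PCR against three housekeeping genes after human HepaRG cultures received test chemicals for 48 hours. Concentrations spanned eight half-log steps topping at 100 uM in 0.5% DMSO; gain or loss of signal was fitted relative to vehicle.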

[15] = read-out: growth arrest and DNA damage 45 (GADD45B), GADD45B (gene 4616); assay: LTEA_HepaRG_GADD45B: Life Technologies and Expression Analysis (LTEA) Assay for growth arrest and DNA damage 45 (GADD45B) using HepaRG (AID 2283461); conditions: mRNA level, 48 h; actives raise or lower the signal
Outline: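 HepaRG, ~100,000 cells/well, 48 h plating; serum-free induction medium; cpd 100 uM top, half-log x8, 0.5% DMSO, duplicate, 48 h; lysis in RLT, RNA isolation, qRT-PCR; norm ACTB/GAPDH/POLR2A; bidirectional fit vs DMSO.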

[16] = read-out: ABC Transporter (ABCC3), ABCC3 (gene 8714); assay: LTEA_HepaRG_ABCC3: Life Technologies and Expression Analysis (LTEA) Assay for ABC Transporter (ABCC3) using HepaRG (AID 2283462); conditions: mRNA level, 48 h; actives raise or lower the signal
Outline: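 Human HepaRG, 48 h dosing, 8-pt half-log series from 100 uM, 0.5% DMSO vehicle, duplicates. ABCC3 mRNA by TaqMan qRT-PCR, housekeeping-normalized; bidirectional curve fit vs DMSO.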

[17] = read-out: Fatty acid synthase (Homo sapiens) (UniProt P49327); assay: LTEA_HepaRG_FASN: Life Technologies and Expression Analysis (LTEA) Assay for Fatty Acid Synthase (FASN) using HepaRG (AID 2283448); conditions: mRNA level, 48 h; actives raise or lower the signal;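 for AC50: differentiated human HepaRG liver cells in serum-free induction medium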
Outline: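 Differentiated HepaRG cells in serum-free induction medium exposed 48 h in duplicate to eight half-log concentrations, top 100 uM, 0.5% DMSO. FASN mRNA by qRT-PCR normalised to ACTB, GAPDH, POLR2A; bidirectional fit versus DMSO.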

[18] = CEETOX_H295R_ESTRADIOL: CeeTox H295R High-throughput Steroidogenesis Assay for Estradiol (AID 2283440); conditions: actives raise or lower the signal;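 note: estradiol secreted into medium quantified by LC-MS/MS after dansyl derivatisation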
Outline: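 Estradiol secreted into the medium was measured by tandem mass spectrometry after liquid-liquid extraction and dansylation. Human H295R cells had been forskolin-primed (10 uM, 48 h) before a 48 h chemical exposure with 0.1% DMSO.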

[19] = CEETOX_H295R_ESTRONE: CeeTox H295R High-throughput Steroidogenesis Assay for Estrone (AID 2283441); conditions: actives raise or lower the signal;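 note: estrone secreted into medium measured by LC-MS/MS after dansyl derivatization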
Outline: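 H295R cells prestimulated 48 h with 10 uM forskolin, then exposed 48 h to chemicals in 0.1% DMSO final; estrone in medium extracted with MTBE, dansyl-derivatized, quantified by HPLC-MS/MS; bidirectional fitting versus DMSO, viability by MTT.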

Chain of Fatty acid synthase (Homo sapiens) (P49327 whole entry, looked up): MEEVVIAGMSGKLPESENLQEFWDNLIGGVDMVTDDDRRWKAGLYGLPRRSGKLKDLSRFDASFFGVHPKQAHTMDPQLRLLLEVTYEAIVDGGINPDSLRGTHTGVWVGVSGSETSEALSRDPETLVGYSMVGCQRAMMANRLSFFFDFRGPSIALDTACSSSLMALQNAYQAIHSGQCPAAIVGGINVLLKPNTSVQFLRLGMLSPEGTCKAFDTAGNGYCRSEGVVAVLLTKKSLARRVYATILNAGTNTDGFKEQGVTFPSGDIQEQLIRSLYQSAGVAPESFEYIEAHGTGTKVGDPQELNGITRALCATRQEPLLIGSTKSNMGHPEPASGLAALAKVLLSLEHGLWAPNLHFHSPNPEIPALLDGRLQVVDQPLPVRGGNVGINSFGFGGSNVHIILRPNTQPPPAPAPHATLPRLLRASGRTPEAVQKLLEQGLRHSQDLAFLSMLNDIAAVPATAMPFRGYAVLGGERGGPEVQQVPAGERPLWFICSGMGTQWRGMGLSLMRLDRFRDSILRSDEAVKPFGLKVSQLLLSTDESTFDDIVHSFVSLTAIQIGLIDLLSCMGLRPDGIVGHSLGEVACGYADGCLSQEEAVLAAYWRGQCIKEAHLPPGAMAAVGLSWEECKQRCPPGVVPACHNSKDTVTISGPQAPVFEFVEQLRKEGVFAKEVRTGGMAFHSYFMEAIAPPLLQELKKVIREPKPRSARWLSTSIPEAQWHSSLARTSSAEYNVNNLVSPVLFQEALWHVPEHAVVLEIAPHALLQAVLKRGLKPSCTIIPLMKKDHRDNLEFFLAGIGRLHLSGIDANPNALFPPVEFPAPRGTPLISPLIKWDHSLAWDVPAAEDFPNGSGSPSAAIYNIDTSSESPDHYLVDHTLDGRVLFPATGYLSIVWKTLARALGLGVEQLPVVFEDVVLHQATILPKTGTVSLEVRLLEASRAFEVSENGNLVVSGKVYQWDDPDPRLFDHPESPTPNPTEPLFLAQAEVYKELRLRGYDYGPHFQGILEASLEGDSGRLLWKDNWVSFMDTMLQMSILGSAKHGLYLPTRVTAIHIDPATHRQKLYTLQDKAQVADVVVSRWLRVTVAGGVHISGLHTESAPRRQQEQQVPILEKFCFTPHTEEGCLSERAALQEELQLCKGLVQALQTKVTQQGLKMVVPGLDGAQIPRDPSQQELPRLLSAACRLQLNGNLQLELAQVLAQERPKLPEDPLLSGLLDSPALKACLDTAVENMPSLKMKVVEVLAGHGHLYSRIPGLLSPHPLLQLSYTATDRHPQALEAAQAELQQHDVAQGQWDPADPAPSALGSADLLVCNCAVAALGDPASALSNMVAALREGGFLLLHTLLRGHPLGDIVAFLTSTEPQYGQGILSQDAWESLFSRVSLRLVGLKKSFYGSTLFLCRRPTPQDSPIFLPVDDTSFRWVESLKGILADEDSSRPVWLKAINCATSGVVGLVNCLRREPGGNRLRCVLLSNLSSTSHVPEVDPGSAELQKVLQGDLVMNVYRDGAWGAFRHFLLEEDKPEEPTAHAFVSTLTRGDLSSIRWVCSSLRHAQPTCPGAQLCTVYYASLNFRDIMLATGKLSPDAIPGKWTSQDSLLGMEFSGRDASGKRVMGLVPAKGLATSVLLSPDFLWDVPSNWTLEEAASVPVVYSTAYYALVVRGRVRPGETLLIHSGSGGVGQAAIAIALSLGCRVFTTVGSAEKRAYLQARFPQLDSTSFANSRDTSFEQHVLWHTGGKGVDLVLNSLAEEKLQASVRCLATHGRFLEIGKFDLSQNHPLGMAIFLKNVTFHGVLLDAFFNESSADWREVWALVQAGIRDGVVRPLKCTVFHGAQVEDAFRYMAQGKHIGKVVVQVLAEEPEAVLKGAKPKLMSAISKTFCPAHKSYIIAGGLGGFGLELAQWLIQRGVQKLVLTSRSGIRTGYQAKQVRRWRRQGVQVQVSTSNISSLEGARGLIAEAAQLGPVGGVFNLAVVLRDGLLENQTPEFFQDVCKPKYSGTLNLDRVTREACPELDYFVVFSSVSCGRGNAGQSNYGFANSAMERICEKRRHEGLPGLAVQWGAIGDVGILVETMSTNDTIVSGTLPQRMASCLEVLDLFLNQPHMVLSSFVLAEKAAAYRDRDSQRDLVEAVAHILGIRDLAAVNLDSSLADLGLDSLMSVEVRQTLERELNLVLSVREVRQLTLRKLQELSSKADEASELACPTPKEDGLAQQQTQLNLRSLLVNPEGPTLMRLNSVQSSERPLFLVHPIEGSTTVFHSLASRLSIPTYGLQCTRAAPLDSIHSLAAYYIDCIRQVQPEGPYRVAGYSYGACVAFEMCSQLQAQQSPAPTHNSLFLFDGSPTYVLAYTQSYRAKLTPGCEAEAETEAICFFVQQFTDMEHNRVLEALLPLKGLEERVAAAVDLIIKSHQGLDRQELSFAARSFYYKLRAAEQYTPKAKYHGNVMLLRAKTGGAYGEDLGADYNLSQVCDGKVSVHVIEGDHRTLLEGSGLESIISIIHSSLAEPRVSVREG

Compound: Nc1ccn([C@@H]2O[C@H](CO)[C@@H](O)[C@@H]2O)c(=O)n1
- outcome [1]: inactive
- outcome [2]: inactive
- outcome [3]: inactive
- outcome [4]: inactive
- outcome [5]: inactive
- outcome [6]: inactive
- outcome [7]: inactive
- outcome [8]: inactive
- AC50 [9]: 77.3 µM (active)
- outcome [10]: inactive
- outcome [11]: inactive
- outcome [12]: inactive
- outcome [13]: inactive
- outcome [14]: inactive
- outcome [15]: inactive
- outcome [16]: inactive

Compound: CC(C)C(=O)Nc1ccc([N+](=O)[O-])c(C(F)(F)F)c1
- AC50 [3]: 67 µM (active)
- AC50 [17]: 37 µM (active)
- outcome [4]: inactive
- AC50 [5]: 50 µM (active)
- AC50 [6]: 12.4 µM (active)
- AC50 [7]: 62.1 µM (active)
- AC50 [8]: 50 µM (active)
- AC50 [9]: 11.3 µM (active)
- AC50 [10]: 50 µM (active)
- AC50 [11]: 50 µM (active)
- AC50 [12]: 67.9 µM (active)
- outcome [13]: inactive
- outcome [14]: inactive
- outcome [15]: inactive
- outcome [16]: inactive

Compound: c1ccc(C(O[C@@H]2CCCN(CCc3ccc4c(c3)OCO4)C2)c2ccccc2)cc1
- AC50 [3]: 50 µM (active)
- AC50 [17]: 79.9 µM (active)
- outcome [4]: inactive
- AC50 [5]: 77.7 µM (active)
- AC50 [6]: 50 µM (active)
- AC50 [7]: 69.7 µM (active)
- AC50 [8]: 70 µM (active)
- outcome [10]: inactive
- outcome [11]: inactive
- AC50 [12]: 89.2 µM (active)
- AC50 [13]: 10.2 µM (active)
- AC50 [14]: 83.9 µM (active)
- AC50 [15]: 81.1 µM (active)
- AC50 [16]: 30.1 µM (active)

Compound: CCCCCCCC1CCC(=O)O1 (stereo unspecified)
- outcome [18]: inactive
- outcome [19]: inactive
- outcome [2]: inactive
- outcome [3]: inactive
- outcome [17]: inactive
- outcome [4]: inactive
- outcome [5]: inactive
- outcome [6]: inactive
- outcome [7]: inactive
- outcome [8]: inactive
- outcome [10]: inactive
- outcome [11]: inactive
- outcome [12]: inactive
- outcome [13]: inactive
- outcome [15]: inactive
- outcome [16]: inactive

Compound: Cn1c(=O)c2[nH]cnc2n(C)c1=O
- outcome [3]: inactive
- outcome [17]: inactive
- outcome [4]: inactive
- outcome [5]: inactive
- outcome [6]: inactive
- outcome [7]: inactive
- outcome [8]: inactive
- outcome [9]: inactive
- outcome [10]: inactive
- outcome [11]: inactive
- outcome [12]: inactive
- outcome [13]: inactive
- outcome [14]: inactive
- outcome [15]: inactive
- outcome [16]: inactive
